Assay [1] addresses ATP-dependent translocase ABCB1 (Homo sapiens) (UniProt P08183). The assay can be described thus: MDR1 (ABCB1) efflux transporter inhibition, cell-based (AID 377; in the data active means fluorescence slope change above about 50%). The note with it: MDR1-expressing cells, fluorescent substrate accumulation slope; stronger effect = higher value; concentration not given here.
Assay [2] can be described thus: polyglutamine-triggered caspase-3 activation inhibitors, cell-based (AID 1583). Particulars: polyglutamine-induced caspase-3 activation, cell assay; stronger effect = higher value;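 tested at 10 µM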.
A short description of assay [3]: suppressors of polyQ aggregation in yeast, 75Q-TubU reporter (AID 1593). The note with it: Yeast 75Q polyglutamine aggregation reporter.
The nature of assay [4]: rescue of polyQ-huntingtin neuronal dysfunction in worms, whole organism, C. elegans mechanosensory neurons, N-terminal huntingtin (AID 1599). Particulars: touch response, stronger effect = higher value.
Assay [5] in a line: inhibitors of mitochondrial cytochrome c release, biochemical, purified mitochondria (AID 1603).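 Further: mouse liver mitochondria challenged with calcium chloride; signal normalized to the plate average as 100%.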 Particulars: stronger effect = lower value.
Assay [6] is described as follows: inhibitors of polyQ protein aggregation (AID 1604). Particulars: polyglutamine-induced protein aggregation inhibition assay; stronger effect = higher value; tested at 2.5 µM.
Assay [7] is described as follows: enhancers of glutamate uptake in motor neurons, MN-1 cell line (AID 1612).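 Further: tested at 1 µM final; 0% = mean of DMSO vehicle wells on each plate; positive means more glutamate uptake than control and negative means less.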 Particulars: MN-1 motor neuron cells, stronger effect = higher value.
Assay [8] is described as follows: suppressors of polyglutamine aggregation in yeast, 75Q-TubH (AID 1616). The note with it: S. cerevisiae 75Q-TubH polyglutamine aggregation suppression; stronger effect = higher value.
Assay [9] can be described thus: hESC survival regulators, cell-based (AID 493140).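 Further: cells exposed to compounds for four days before counting.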 The note with it: human embryonic stem cell survival screen; stronger effect = higher value.
Assay [10] in a line: circadian clock period modulators, cell-based, LOPAC library, luminescence reporter (AID 2774).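 Further: values are relative to mean of DMSO wells on each plate.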 Particulars: circadian reporter cells, at 7 µM, actives lie on both sides.

Results filed as inconclusive are left out. For part of these data: Measured potencies and affinities stand elsewhere. Activity calls are given as the source filed them. Unless noted, how the calls were made is not given here.

Broadly, the inhibition is the change of the read-out against control, counted positive when it falls.

ATP-dependent translocase ABCB1 (Homo sapiens), sequence (P08183 whole entry, looked up): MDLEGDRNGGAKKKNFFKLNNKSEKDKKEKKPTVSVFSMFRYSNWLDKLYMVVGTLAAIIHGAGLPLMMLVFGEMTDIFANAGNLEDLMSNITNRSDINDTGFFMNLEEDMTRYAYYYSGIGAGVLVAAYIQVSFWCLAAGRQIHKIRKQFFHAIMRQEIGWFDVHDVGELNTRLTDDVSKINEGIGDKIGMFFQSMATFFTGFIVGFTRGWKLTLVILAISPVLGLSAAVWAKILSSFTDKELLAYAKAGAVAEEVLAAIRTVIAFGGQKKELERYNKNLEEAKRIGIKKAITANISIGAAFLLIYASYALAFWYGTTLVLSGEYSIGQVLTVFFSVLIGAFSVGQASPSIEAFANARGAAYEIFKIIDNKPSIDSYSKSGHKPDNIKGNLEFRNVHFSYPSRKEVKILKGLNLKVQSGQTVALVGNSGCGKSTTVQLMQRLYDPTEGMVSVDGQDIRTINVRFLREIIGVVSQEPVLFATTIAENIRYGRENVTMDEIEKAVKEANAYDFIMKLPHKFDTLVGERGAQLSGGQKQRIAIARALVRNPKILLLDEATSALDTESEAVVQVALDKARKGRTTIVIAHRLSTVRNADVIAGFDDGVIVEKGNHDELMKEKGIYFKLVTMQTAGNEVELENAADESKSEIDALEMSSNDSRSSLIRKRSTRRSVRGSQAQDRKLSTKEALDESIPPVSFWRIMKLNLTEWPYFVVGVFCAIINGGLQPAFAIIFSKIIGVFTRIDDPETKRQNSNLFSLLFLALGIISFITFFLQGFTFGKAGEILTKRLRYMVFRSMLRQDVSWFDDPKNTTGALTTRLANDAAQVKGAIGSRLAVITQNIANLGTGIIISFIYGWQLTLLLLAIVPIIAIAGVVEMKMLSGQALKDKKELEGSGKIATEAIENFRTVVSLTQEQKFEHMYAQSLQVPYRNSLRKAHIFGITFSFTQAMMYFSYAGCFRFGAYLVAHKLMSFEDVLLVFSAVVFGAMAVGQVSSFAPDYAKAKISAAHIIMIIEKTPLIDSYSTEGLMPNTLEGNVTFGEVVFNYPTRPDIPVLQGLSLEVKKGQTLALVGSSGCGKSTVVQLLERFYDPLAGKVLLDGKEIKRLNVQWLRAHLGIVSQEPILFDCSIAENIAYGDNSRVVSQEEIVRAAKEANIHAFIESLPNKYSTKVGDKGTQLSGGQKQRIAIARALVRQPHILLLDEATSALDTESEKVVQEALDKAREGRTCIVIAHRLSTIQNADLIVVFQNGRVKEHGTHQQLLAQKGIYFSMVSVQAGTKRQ

On to `CC1CCC(NC(=O)N(CCCl)N=O)CC1` (stereo not given), for which the fluorescence slope change in [1] was 10.9% (inactive). For the same compound, the inhibition in [2] came to 13.6%. Also, in assay [3], the score worked out at 0.02. Also, in [4], the rescue above control is -12.6. For the same compound, the cytochrome c release ratio in assay [5] worked out at 1.01. Further, the inhibition of aggregation in assay [6] was 26.4%. The glutamate uptake change in assay [7] was -7.99%. For the same compound, the aggregation suppression score in [8] was determined as 0.0109.
Consider `CCCCC1C(=O)N(c2ccccc2)N(c2ccc(O)cc2)C1=O` (stereo not given), for which the inhibition in assay [2] is -30.1%. For the same compound, in assay [3], the score amounted to 0.89. In addition, the rescue above control in assay [4] was -3.48. In addition, in assay [5], the cytochrome c release ratio amounted to 0.98. In assay [6], this compound registered an inhibition of aggregation of 61%. The glutamate uptake change in [7] was 5.7%. This compound came in with an aggregation suppression score in [8] of 0.77. Besides, the survival in assay [9] is 4 (inactive).
Turning to `C1CCC(C(CC2CCCCN2)C2CCCCC2)CC1` (stereo not given), in assay [1], the fluorescence slope change was 352% (active). Moreover, the inhibition in assay [2] is 57.7%. For the same compound, the score in [3] was determined as 0.35. Besides, the rescue above control in assay [4] is -18. Besides, in [5], the cytochrome c release ratio stood at 1.56. In assay [6], this compound gave an inhibition of aggregation of 83.1%. In addition, in [7], the glutamate uptake change is -10.9%. Besides, in assay [8], the aggregation suppression score stood at 0.885. Moreover, in [9], the survival was 6 (inactive).
Regarding `CCN(CC)C(C)CN1c2ccccc2Sc2ccccc21` (stereo not given), the inhibition in assay [2] was -20.5%. Besides, the score in assay [3] worked out at 1.11. The compound further showed a rescue above control in assay [4] of -4.48. For the same compound, the cytochrome c release ratio in assay [5] is 0.98. Moreover, in [6], the inhibition of aggregation is 54.5%. In addition, in assay [7], the glutamate uptake change amounted to 47.6%. Moreover, in assay [8], the aggregation suppression score was determined as 1.19. Moreover, the survival in assay [9] was 4.08 (inactive).
Turning to `CCCC(C(=O)OCCN(CC)CC)(c1ccccc1)c1ccccc1`, the fluorescence slope change in assay [1] was 180% (active). Moreover, the inhibition in assay [2] was -4.65%. The compound also displayed a score in assay [3] of 1.32. In addition, in [4], the rescue above control was -2.09. Also, in assay [5], the cytochrome c release ratio came out at 2.6. For the same compound, the inhibition of aggregation in assay [6] turned out to be 77%. Further, the glutamate uptake change in assay [7] amounted to 0.18%. This compound also showed an aggregation suppression score in assay [8] of 1.25. In [10], the period change is -0.035 h (inactive). Besides, the survival in [9] was 3.58 (inactive).
Turning to `Cc1cc(N)c2ccccc2[n+]1CCCCCCCCCC[n+]1c(C)cc(N)c2ccccc21`, the fluorescence slope change in assay [1] is 97.9% (active). Also, in [2], the inhibition is -13.3%. The score in assay [3] came out at 0.06. Further, in assay [4], the rescue above control is -0.23. Further, the cytochrome c release ratio in assay [5] was 6.78. The compound further came in with an inhibition of aggregation in [6] of 43.1%. Further, the glutamate uptake change in [7] is 12.9%. The aggregation suppression score in assay [8] came to 0.0487. The period change in assay [10] is 0.12 h (inactive). Besides, the survival in assay [9] is 0.167 (inactive).
As for `CN(C)CCCN1c2ccccc2Sc2ccc(C(F)(F)F)cc21`, the inhibition in [2] came out at 30.2%. In assay [3], this compound returned a score of 1.13. The compound also displayed a rescue above control in [4] of 19.8. Also, in assay [5], the cytochrome c release ratio came out at 0.7. For the same compound, in assay [6], the inhibition of aggregation came to 76%. Moreover, in assay [7], the glutamate uptake change is 10.7%. The compound also returned an aggregation suppression score in [8] of 1.05. Moreover, the period change in [10] was -0.13 h (inactive). The survival in assay [9] was 5.42 (inactive).
Regarding `NC(=NCCCCCCN=C(N)/N=C(\N)Nc1ccc(Cl)cc1)/N=C(\N)Nc1ccc(Cl)cc1`, in assay [1], the fluorescence slope change was 250% (active). Further, in assay [2], the inhibition was determined as 66.8%. This compound displayed a score in assay [3] of 0.16. For the same compound, in assay [4], the rescue above control is 0. Further, the cytochrome c release ratio in assay [5] was found to be 12.9. In assay [6], this compound showed an inhibition of aggregation of 79.3%. In addition, the glutamate uptake change in [7] is -13.4%. In assay [8], this compound showed an aggregation suppression score of 0.0711. The survival in [9] is 3.17 (inactive).
Turning to `COC(=O)[C@H]1[C@H]2C[C@@H]3c4[nH]c5cc(OC)ccc5c4CCN3C[C@H]2C[C@@H](OC(=O)c2cc(OC)c(OC)c(OC)c2)[C@@H]1OC`, the fluorescence slope change in [1] was 51.8% (active). For the same compound, the inhibition in [2] was -42.7%. In assay [3], this compound showed a score of 1.16. The compound further had a rescue above control in assay [4] of -12.7. For the same compound, the cytochrome c release ratio in assay [5] was determined as 1.46. The same compound returned an inhibition of aggregation in assay [6] of 63.2%. Moreover, the glutamate uptake change in assay [7] amounted to 4.63%. In assay [8], the aggregation suppression score came out at 1.07. Moreover, the period change in assay [10] is 0.165 h (inactive). Further, the survival in [9] is 6.17 (inactive).
As to `C/C=C(/C(=C/C)c1ccc(O)cc1)c1ccc(O)cc1`, in [1], the fluorescence slope change was 10.7% (inactive). For the same compound, in assay [2], the inhibition is 31.3%. This compound gave a score in assay [3] of 0.33. In assay [4], this compound registered a rescue above control of -4.61. Also, the cytochrome c release ratio in assay [5] stood at 4.08. In assay [6], this compound came in with an inhibition of aggregation of 63.2%. In assay [7], the glutamate uptake change is -21.7%. The same compound yielded an aggregation suppression score in assay [8] of 0.184. Moreover, the survival in assay [9] was 5.92 (inactive).

For the origin of these results see PubChem BioAssay.
